Measured values as given in PubChem BioAssay AID493206 (National Center for Advancing Translational Sciences (NCATS), 2011).
Inconclusive results are not listed. Active and inactive are the calls of the source. Calls come from the whole dose curve; as a rule, active = well fitted inhibition curve with a large enough effect; inconclusive = small, poorly fitted or top-dose-only effect; inactive = flat fitted curve, though single readings scatter.

Target: Dual specificity tyrosine-phosphorylation-regulated kinase 1A (Homo sapiens) (UniProt Q13627)
Test: Assay for Inhibitors of Dual-Specificity Tyrosine-(Y)-Phosphorylation Regulated Kinase 1A (Kinase-Glo assay): round 2 SAR
Details: recombinant DYRK1A, Kinase-Glo ATP depletion luminescence; series mostly up to 76.9 µM
Description: NIH Molecular Libraries Probe Production Centers Network [MLPCN] NIH Chemical Genomics Center [NCGC] MLPCN Grant: 1R03MH084827-01 PI Name: Tom Misteli NCGC Assay Overview: The CMGC group of protein kinases which includes CDK-like kinases (Clk) and Dyks are essential kinases found in all eukaryotes. Clks have been implicated to play a role in the regulation of alternative splicing; while Dyrks, in particular over expression of Dyrk1A, has been linked to diseases as Down syndrome (DS; OMIM 190685) and Alzheimer disease (AD; OMIM 104300). Among the members of the CMGC group, the Clks and the Dyrks are very closely related therefore to determine validity and selectivity of an active compound observed in the CLK4 qHTS screen (AID:1770), a bioluminescent counter-screen against Dyrk1A was developed. In addition, potent and selective compounds against Dyrk1A were identified to further assess the role of this enzyme in DS and AD. Dyrk1A (Invitrogen, cat # PV3785) was assayed using ATP and DYRKtide (AnaSpec, cat# 62698) as substrates. Promega Kinase-Glo (cat# V6712) technology was used to detect the residual ATP following kinetic reaction. The Kinase-Glo Plus contains Ultra-Glo [5] luciferase and D-luciferin which generates a bioluminescence signal from the remaining ATP. No enzyme and harmine (Sigma, cat # 286044-1G), a compound shown to inhibit Dyrks were used as a positive control; while DMSO treatment was used as a negative control.
NCGC Assay Protocol Summary: Two uL/well of substrate solution (8uM Dyrktide, 2uM ATP, 25mM Tris-HCl pH 7.5, 10mM MgCl2 , 0.5mM EGTA, 5mM cystein, 0.01% Triton X-100 final concentration) was dispensed into 1536-well assay plates (Greiner, solid white, medium-binding plates) with Aurora Discovery BioRAPTR Flying Reagent Dispenser (FRD, Beckton-Dickenson). Compound solution (23 nL) was transferred to the assay plate using Kalypsys pin tool equipped with a 1536-pin tool. One uL/well enzyme solution (5nM Dyrk1A, 25mM Tris-HCl pH7.5, 10mM MgCl2, 0.5mM EGTA, 5mM cystein, 0.01% Triton X-100 final concentration) was then added using FRD yielding a total kinase reaction volume of 3uL/well. After 2 hours of room temperature incubation, 3uL Kinase-Glo detection reagent was added for a final assay volume of 6uL/well. The plates were spun for 30 seconds (1000 rpm) and incubated at ambient temperature for 2 minutes followed by a luminescence read using Perkin Elmer ViewLux plate reader at 3 seconds exposure time and 2x binning.

| SMILES | Potency |
| --- | --- |
| Cc1ccc(CN(C)c2ncnc3ccc(-c4ccc(C(=O)O)o4)cc23)o1 | 16.4 µM (active) |
| c1coc(CNc2ncnc3ccc(-c4ccc5c(c4)OCO5)cc23)c1 | 0.207 µM (active) |
| Cc1csc(CNc2ncnc3ccc(-c4ccc(C(=O)O)o4)cc23)n1 | 14.6 µM (active) |
| CN(C)CCCNc1ncnc2ccc(-c3ccc4c(c3)OCO4)cc12 | 8.23 µM (active) |
| c1nc(NCC2CCCCC2)c2cc(-c3ccc4c(c3)OCO4)ccc2n1 | 0.26 µM (active) |
| Cc1nc(CCN(C)c2ncnc3ccc(-c4ccc5c(c4)OCO5)cc23)cs1 | 0.654 µM (active) |
| c1nc(N2CCOCC2)c2cc(-c3ccc4c(c3)OCO4)ccc2n1 | 1.46 µM (active) |
| Clc1ccccc1-c1ccc2ncnc(NCc3cccnc3)c2c1 | 26 µM (active) |
| Clc1cccc(-c2ccc3ncnc(NCc4ccc5c(c4)OCO5)c3c2)c1 | inactive |
| Cn1ccc2cc(-c3ccc4ncnc(NCc5cccc(F)c5)c4c3)ccc21 | inactive |
| c1cncc(CNc2ncnc3ccc(-c4ccoc4)cc23)c1 | 9.23 µM (active) |
| O=C(O)c1ccc(-c2ccc3ncnc(NCc4nccs4)c3c2)o1 | 18.4 µM (active) |
| Cc1ccc(CN(C)c2ncnc3ccc(-c4ccc(CO)o4)cc23)o1 | 0.823 µM (active) |
| Cc1ccsc1CN(C)c1ncnc2ccc(-c3ccc(COC(=O)N(C)C)o3)cc12 | 9.23 µM (active) |
| Cc1ccc(CNc2ncnc3ccc(-c4ccc(C(=O)O)o4)cc23)o1 | 10.4 µM (active) |
| CN(Cc1ccco1)c1ncnc2ccc(-c3ccoc3)cc12 | 0.207 µM (active) |
| Cc1csc(CNc2ncnc3ccc(-c4ccc5c(c4)OCCO5)cc23)c1 | 1.64 µM (active) |
| c1nc(NCc2ccc3c(c2)OCO3)c2cc(-c3ccoc3)ccc2n1 | 18.4 µM (active) |
| Clc1cccc(-c2ccc3ncnc(NCc4cccs4)c3c2)c1 | 13 µM (active) |
| CCNC(=O)c1ccc(-c2ccc3ncnc(NCc4nccs4)c3c2)o1 | 10.4 µM (active) |

| SMILES | Potency |
| --- | --- |
| COc1cccc(-c2ccc3ncnc(NCc4cccc(F)c4)c3c2)c1 | 4.63 µM (active) |
| c1cncc(CNc2ncnc3ccc(-c4ccco4)cc23)c1 | 26 µM (active) |
| Cc1cccc(CNc2ncnc3ccc(-c4ccc5c(c4)OCCO5)cc23)c1 | 3.68 µM (active) |
| CN(CCc1ccco1)c1ncnc2ccc(-c3ccc4c(c3)OCO4)cc12 | 0.292 µM (active) |
| Cc1csc(CNc2ncnc3ccc(-c4ccc5c(c4)OCO5)cc23)c1 | 0.463 µM (active) |
| O=C(O)c1ccc(-c2ccc3ncnc(NCC4CCCO4)c3c2)o1 (stereo not given) | 23.2 µM (active) |
| CN(CC1CCCCC1)c1ncnc2ccc(-c3ccc4c(c3)OCO4)cc12 | 0.26 µM (active) |
| Cc1cccc(CNc2ncnc3ccc(-c4ccoc4)cc23)c1 | 3.68 µM (active) |
| Clc1ccccc1-c1ccc2ncnc(NCc3ccc4c(c3)OCO4)c2c1 | inactive |
| Cn1ccc2cc(-c3ccc4ncnc(NCc5ccc6c(c5)OCO6)c4c3)ccc21 | inactive |
| Cc1cccc(CNc2ncnc3ccc(-c4ccc5c(c4)OCO5)cc23)c1 | 1.04 µM (active) |
| CC(=O)c1ccc(-c2ccc3ncnc(NCc4ccc(C)o4)c3c2)o1 | 5.82 µM (active) |
| c1csc(CNc2ncnc3cc(-c4ccc5c(c4)OCO5)ccc23)c1 | 26 µM (active) |
| c1cncc(CNc2ncnc3ccc(-c4ccc5c(c4)OCO5)cc23)c1 | 0.412 µM (active) |
| Cn1cncc1CNc1ncnc2ccc(-c3ccc4c(c3)OCO4)cc12 | 0.463 µM (active) |
| Cc1csc(CNc2ncnc3ccc(-c4cccnc4)cc23)c1 | 23.2 µM (active) |
| Cc1cccc(-c2ccc3ncnc(NCc4cccs4)c3c2)c1 | 18.4 µM (active) |
| Clc1cccc(-c2ccc3ncnc(NCc4cccnc4)c3c2)c1 | 18.4 µM (active) |
| Cc1cccc(CNc2ncnc3ccc(-c4cccnc4)cc23)c1 | 29.2 µM (active) |
| CN(CC1CCCCO1)c1ncnc2ccc(-c3ccc4c(c3)OCO4)cc12 (stereo not given) | 0.292 µM (active) |
